PubChem BioAssay AID1159580 (chemical genetic matrix, 2015)
Values joined by “and” are separate entries in the source; they are usually repeats but may differ in a detail not shown here. Equal entries are not always repeated. Hit rate of the full screen: of about 5,500 compounds, about 2,000 (36%) were called active. Roughly 18% stayed inconclusive and do not appear here. No stated cut-off is given here; in the data, active means normalized growth mostly below about 0.91 (no sharp cut-off); inconclusive means no clear call, values can overlap the other calls; inactive means mostly above about 0.92. This is one part of the list.

Assay: chemical genetic growth profiling, strain panel (AID 1159580);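 further: tested at 20 µM; growth read once vehicle control cultures reached saturation at 30 °C; 1 = growth at the plate median or of vehicle wells; lower values mean less growth of the strain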
Details: growth OD

Measured: normalized growth

CCC1(C)CC(=O)NC1=O (stereo unspecified)
inactive: S. cerevisiae deletion strains, locus YJR075W, strain HOC1, hits give low values 1.01 | S. cerevisiae deletion strains, locus YKL009W, strain mrt4, hits give low values 1.03 | S. cerevisiae deletion strains, locus YKL068W, hits give low values 1.01 | S. cerevisiae deletion strains, locus YKL085W, strain MDH1 (second series), hits give low values 1.01 | S. cerevisiae deletion strains, locus YKL085W, strain MDH1, hits give low values 1.01 | S. cerevisiae deletion strains, locus YKL160W, strain elf1, hits give low values 0.992 | S. cerevisiae deletion strains, locus YKL190W, strain CNB1, hits give low values 1.02 | S. cerevisiae deletion strains, locus YKR001C, strain vps1, hits give low values 1.01 | S. cerevisiae deletion strains, locus YKR026C, strain gcn3, hits give low values 0.979 | S. cerevisiae deletion strains, locus YKR091W, strain srl3, hits give low values 0.972 | S. cerevisiae deletion strains, locus YLL001W, strain dnm1, hits give low values 0.967 | S. cerevisiae deletion strains, locus YLL026W, hits give low values 0.98 | S. cerevisiae deletion strains, locus YLL041C, strain sdh2, hits give low values 0.995 | S. cerevisiae deletion strains, locus YLR027C, strain aat2, hits give low values 0.975 | S. cerevisiae deletion strains, locus YLR039C, strain RIC1, hits give low values 1.03 | S. cerevisiae deletion strains, locus YLR058C, strain SHM2, hits give low values 1.02 | S. cerevisiae deletion strains, locus YLR102C, strain apc9, hits give low values 1.01 | S. cerevisiae deletion strains, locus YLR113W, strain HOG1, hits give low values 0.966 | S. cerevisiae deletion strains, locus YLR221C, strain rsa3, hits give low values 0.987 | S. cerevisiae deletion strains, locus YLR258W, strain gsy2, hits give low values 0.968 | S. cerevisiae deletion strains, locus YLR262C, strain YPT6 (second series), hits give low values 0.977 | S. cerevisiae deletion strains, locus YLR262C, strain YPT6, hits give low values 1.04 | S. cerevisiae deletion strains, locus YLR268W, strain sec22, hits give low values 1.02 | S. cerevisiae deletion strains, locus YLR320W, strain mms22, hits give low values 0.978 | S. cerevisiae deletion strains, locus YLR330W, strain CHS5, hits give low values 1.01 | S. cerevisiae deletion strains, locus YLR342W, strain FKS1 (second series), hits give low values 1.02 | S. cerevisiae deletion strains, locus YLR342W, strain FKS1, hits give low values 0.988 | S. cerevisiae deletion strains, locus YLR357W, strain rsc2, hits give low values 0.965 | S. cerevisiae deletion strains, locus YLR370C, strain arc18, hits give low values 0.981 | S. cerevisiae deletion strains, locus YLR371W, strain rom2, hits give low values 1.02 | S. cerevisiae deletion strains, locus YLR384C, strain iki3, hits give low values 0.969 | S. cerevisiae deletion strains, locus YLR418C, strain cdc73, hits give low values 1.02 | S. cerevisiae deletion strains, locus YML016C, strain PPZ1, hits give low values 1.01 | S. cerevisiae deletion strains, locus YML032C, strain rad52, hits give low values 1.01 | S. cerevisiae deletion strains, locus YML120C, strain ndi1, hits give low values 0.977 | S. cerevisiae deletion strains, locus YML124C, strain tub3, hits give low values 1.02 | S. cerevisiae deletion strains, locus YMR058W, strain fet3, hits give low values 0.969 | S. cerevisiae deletion strains, locus YMR078C, strain ctf18, hits give low values 1.02 | S. cerevisiae deletion strains, locus YMR125W, strain sto1, hits give low values 0.97 | S. cerevisiae deletion strains, locus YMR129W, hits give low values 0.979 | S. cerevisiae deletion strains, locus YMR205C, strain PFK2, hits give low values 0.992 | S. cerevisiae deletion strains, locus YMR223W, strain ubp8, hits give low values 1.02 | S. cerevisiae deletion strains, locus YMR231W, strain pep5, hits give low values 0.983 | S. cerevisiae deletion strains, locus YMR263W, strain SAP30, hits give low values 1.01 | S. cerevisiae deletion strains, locus YMR307W, strain GAS1, hits give low values 1.04 | S. cerevisiae deletion strains, locus YNL067W, strain RPL9B, hits give low values 1.01 | S. cerevisiae deletion strains, locus YNL071W, strain lat1, hits give low values 0.96 | S. cerevisiae deletion strains, locus YNL128W, strain TEP1, hits give low values 1.04 | S. cerevisiae deletion strains, locus YNL153C, strain GIM3, hits give low values 1.01 | S. cerevisiae deletion strains, locus YNL175C, strain NOP13, hits give low values 0.993 | S. cerevisiae deletion strains, locus YNL183C, strain NPR1, hits give low values 0.906 | S. cerevisiae deletion strains, locus YNL197C, strain WHI3, hits give low values 0.999 | S. cerevisiae deletion strains, locus YNL209W, strain ssb2, hits give low values 0.969 | S. cerevisiae deletion strains, locus YNL224C, strain SQS1, hits give low values 0.975 | S. cerevisiae deletion strains, locus YNL233W, strain BNI4, hits give low values 1 | S. cerevisiae deletion strains, locus YNL248C, strain rpa49, hits give low values 0.993 | S. cerevisiae deletion strains, locus YNL250W, strain rad50, hits give low values 1.01 | S. cerevisiae deletion strains, locus YNL271C, strain bni1, hits give low values 1.03 | S. cerevisiae deletion strains, locus YNL298W, strain CLA4, hits give low values 1.02 | S. cerevisiae deletion strains, locus YNL307C, strain MCK1, hits give low values 1.02 | S. cerevisiae deletion strains, locus YNL322C, strain KRE1 (second series), hits give low values 0.982 | S. cerevisiae deletion strains, locus YNL322C, strain KRE1, hits give low values 1.01 and 1.02 | S. cerevisiae deletion strains, locus YNR049C, strain mso1, hits give low values 0.969 | S. cerevisiae deletion strains, locus YNR052C, strain pop2, hits give low values 1.02 | S. cerevisiae deletion strains, locus YOL006C, strain TOP1, hits give low values 0.992 | S. cerevisiae deletion strains, locus YOL012C, strain htz1 0.885 | S. cerevisiae deletion strains, locus YOL147C, strain pex11, hits give low values 1.01 | S. cerevisiae deletion strains, locus YOR001W, strain rrp6, hits give low values 0.98 | S. cerevisiae deletion strains, locus YOR061W, strain CKA2, hits give low values 1.01 | S. cerevisiae deletion strains, locus YOR069W, strain VPS5, hits give low values 1.01 | S. cerevisiae deletion strains, locus YOR070C, strain gyp1, hits give low values 1.01 | S. cerevisiae deletion strains, locus YOR080W, strain dia2, hits give low values 0.976 | S. cerevisiae deletion strains, locus YOR083W, strain WHI5 (second series), hits give low values 1 | S. cerevisiae deletion strains, locus YOR083W, strain WHI5, hits give low values 0.976 | S. cerevisiae deletion strains, locus YOR106W, strain vam3, hits give low values 0.959 | S. cerevisiae deletion strains, locus YOR136W, strain idh2, hits give low values 1.02 | S. cerevisiae deletion strains, locus YOR144C, strain elg1, hits give low values 1.01 | S. cerevisiae deletion strains, locus YOR184W, strain ser1, hits give low values 1.01 | S. cerevisiae deletion strains, locus YOR231W, strain MKK1, hits give low values 0.977 | S. cerevisiae deletion strains, locus YOR265W, strain rbl2, hits give low values 0.978 | S. cerevisiae deletion strains, locus YOR270C, strain vph1, hits give low values 0.984 | S. cerevisiae deletion strains, locus YOR290C, strain snf2, hits give low values 0.963 | S. cerevisiae deletion strains, locus YOR316C, strain cot1, hits give low values 1.02 | S. cerevisiae deletion strains, locus YPL051W, strain arl3, hits give low values 0.987 | S. cerevisiae deletion strains, locus YPL055C, strain LGE1, hits give low values 0.988 and 1.06 | S. cerevisiae deletion strains, locus YPL078C, strain atp4, hits give low values 0.97 | S. cerevisiae deletion strains, locus YPL106C, strain sse1, hits give low values 1.01 | S. cerevisiae deletion strains, locus YPL240C, strain hsp82, hits give low values 0.973 | S. cerevisiae deletion strains, locus YPL241C, strain CIN2, hits give low values 1.01 | S. cerevisiae deletion strains, locus YPL256C, strain CLN2, hits give low values 0.956 | S. cerevisiae deletion strains, locus YPR119W, strain clb2, hits give low values 1.01 | S. cerevisiae deletion strains, locus YPR141C, strain kar3, hits give low values 1.02 | S. cerevisiae deletion strains, locus YPR163C, strain tif3, hits give low values 1.02 | S. cerevisiae deletion strains, locus YPR167C, strain met16, hits give low values 1.02 | S. cerevisiae deletion strains, strain wtn01, hits give low values 1.02 | S. cerevisiae strains, strain wild type, hits give low values 1.01
